Compounds with a hit are over-represented: about 10% of the library has one in this group of screens.
BAZ2B block = blocks human BAZ2B; AlphaScreen BAZ2B-H3K14Ac peptide displacement; actives 4.4% (n = 360,000); Potency, µM (series often up to 114 µM), without a hit: at the highest dose activity change, negative = inhibition, actives largely listed as inhibitors; AID 504333; further: on the % scale 0 is the no-effect control and ±100 the full control effect; nearly all actives have a fitted effect of over 60% in size
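BAZ2B (50 nM) with biotin-H3(5-23)K14Ac peptide (50 nM) in PBS pH 7.4, 0.01% Tween-20, preformed 30 min, then compound 30 min at room temperature; top concentration 110uM. AlphaScreen streptavidin donor/nickel chelate acceptor beads (10 ug/mL final), 20 min dark, signal read.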
HP1b binding inh = inhibitors of HP1-beta chromodomain binding to methylated histone tails. AlphaScreen HP1-beta / biotin-H3K9me3 peptide binding. Potency, µM (series often up to 114 µM), for inactives: at the highest dose activity change, negative = inhibition, most hits filed as inhibitors. actives 0.56% (n = 390,000); further: nearly all actives have a fitted effect of over 70% in size
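Compound inhibition of the preformed complex between 50 nM HP1-beta and 50 nM biotinylated H3K9me3 peptide was read by AlphaScreen. Buffer was PBS pH 7.4 with 0.01% Tween-20. Incubations ran 30 min at room temperature, with 10 ug/mL donor/acceptor beads.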
JMJD2A Tudor = JMJD2A Tudor domain (human) inhibition; AlphaScreen JMJD2A-Tudor / H3K4me3 peptide binding; Potency, µM (series often up to 114 µM), inactives show at the top dose activity change, negative = inhibition, hits mostly inhibitors; actives 4.4% (n = 390,000); AID 504339; further: on the % scale 0 is the no-effect control and ±100 the full control effect; nearly all actives have a fitted effect of over 50% in size
GLS inhibitor = inhibitors of human glutaminase (GLS). GLS enzymatic activity, qHTS titration. Potency, µM (top dose mostly 45.5 µM), inactives show at the top dose activity change, negative = inhibition, hits mostly inhibitors. actives 0.21% (n = 410,000). AID 624170; further: on the % scale 0 is the no-effect control and ±100 the full control effect
Target sequence (O94925 whole entry, looked up): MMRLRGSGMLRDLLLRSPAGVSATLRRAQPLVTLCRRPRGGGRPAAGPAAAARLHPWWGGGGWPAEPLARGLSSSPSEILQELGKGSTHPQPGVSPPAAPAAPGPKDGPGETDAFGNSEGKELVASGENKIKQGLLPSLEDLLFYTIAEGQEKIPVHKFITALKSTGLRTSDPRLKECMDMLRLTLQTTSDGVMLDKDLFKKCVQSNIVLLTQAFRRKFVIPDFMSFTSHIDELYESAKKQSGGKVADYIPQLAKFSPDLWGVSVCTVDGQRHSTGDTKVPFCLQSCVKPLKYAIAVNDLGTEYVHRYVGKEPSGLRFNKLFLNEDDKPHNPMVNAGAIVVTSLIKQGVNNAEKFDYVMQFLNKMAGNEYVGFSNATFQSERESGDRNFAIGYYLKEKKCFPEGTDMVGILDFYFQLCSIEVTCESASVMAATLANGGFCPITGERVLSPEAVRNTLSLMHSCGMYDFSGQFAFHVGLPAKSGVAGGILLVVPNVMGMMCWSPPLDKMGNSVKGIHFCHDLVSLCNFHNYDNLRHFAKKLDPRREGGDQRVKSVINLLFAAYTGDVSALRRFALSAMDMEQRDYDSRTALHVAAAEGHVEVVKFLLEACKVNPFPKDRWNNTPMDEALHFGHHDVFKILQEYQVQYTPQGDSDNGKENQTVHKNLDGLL
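hKGA; 45 mM KH2PO4 pH 8.2 + 0.02% Tween-20; cpd via pin tool; 1 mM Gln soln; GluOx/HRP/Amplex Red; RT 30 min; fluor. t0 & final.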
G9a block = G9a (human) methyltransferase inhibition; G9a H3K9 monomethylation, AlphaScreen, 2 h; actives 8.8% (n = 350,000); Potency, µM (titrated, usually from 102 µM), inactives show top-dose activity, negative = inhibition, hits mostly inhibitors; Q96KQ7; further: on the % scale 0 is the no-effect control and ±100 the full control effect; nearly all actives have a fitted effect of over 75% in size
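Signal arises when biotinylated H3K9 peptide, once monomethylated, bridges streptavidin donor and antibody-captured acceptor beads. Enzyme at 20 nM was preincubated 15 min with test compounds; peptide 500 nM and SAM 20 uM then reacted for 2 h.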
Active calls of the source: *; ? = inconclusive; / = no result shown; [ ] = another dose, or the depositor's remark. The call rests on the fitted dose curve; in most records, active means well fitted curve in the direction sought with a large enough effect; inconclusive means small, poorly fitted or top-dose-only effect, or another doubt; inactive means no such curve, though single readings can be large; an effect the other way counts as inactive or inconclusive. Potency means the concentration at half of the fitted maximal effect.

SMILES | BAZ2B block | HP1b binding inh | JMJD2A Tudor | GLS inhibitor | G9a block
C#CCOCCOCCOCCNc1nc(N2CCN(C(=O)Cn3cc(CCCCN)nn3)CC2)nc(N2CCN(C(=O)[C@H](Cc3ccc(O)cc3)n3cc(CCO)nn3)CC2)n1 | / | 37% | -5% | 7% | /
CCOC(=O)c1ccc(NC(=O)C2CCN(C(=O)c3ccc(OC)c(OC)c3)CC2)cc1 | 5% | 14% | -10% | 12% | 3%[59 µM]
COc1cccc(CNCc2ccccc2OC)c1 | -5% | ? | -100% | -3% | 32µM*
Cc1ccc(NC(=O)CSc2nnc(Cc3cccn3C)n2-c2ccc(F)cc2)cc1 | ? | -17% | -32% | 0% | ?
NC(=O)NC(CC(=O)OCC(=O)Nc1nnc(-c2ccccc2)o1)c1ccc(Cl)cc1 (stereo not given) | / | / | / | 9% | /
COC(=O)C1=CO[C@@H](C)[C@H]2CN3CCc4c([nH]c5ccccc45)[C@@H]3C[C@H]12 | ? | 5% | -29% | 11% | -42%[59 µM]
O=C(O)CCCCCNCc1c(Cl)cccc1Cl | 0% | 16% | -4% | 2% | 8%[59 µM]
COc1ccc(C)cc1NCc1cccc(OC)c1OC | 45µM* | ? | 6.3µM* | 4% | 7.9µM*
CCCCn1c(O)c2n(c1=O)Cc1ccccc1N=C2c1ccc(OC)cc1 | / | / | / | 2% | /
Cc1ccccc1Nc1c(-c2ccc(Cl)cc2)nc2c(C)cccn12 | -4% | 5% | -11% | -2% | -27%[59 µM]
CCOc1ccc2nc3c(cc2c1)CN(CCCO)C(=NCCOC)S3 | -5% | -17% | -11%[11.4 µM] | 4% | 32µM*
COc1ccc(CNC(=O)CS(=O)Cc2nc(-c3ccccc3C)oc2C)cc1 (stereo not given) | -9% | 16% | -23% | 0% | ?
Cc1ccc(NC(=O)c2sc(=S)n(-c3cc(C)ccc3F)c2N)cc1 | ? | ? | ? | -21% | 8.9µM*
Cc1ccc(-n2nc(-c3cccnc3)cc2C(=O)N2CCOCC2)c(C)c1 | -33% | 1% | -24% | -12% | 45µM*
CC1(OC(=O)CCc2ccccc2)C(=O)C=C2C=C(c3ccc(C#N)cc3)N(C3CCCCC3)C=C2C1=O (stereo not given) | ? | -8% | ? | -3% | -36%[59 µM]
CCn1c2ccccc2c2n[nH]c(=S)nc21 | -24% | 8% | -19% | -15% | 7.9µM*
Cc1sc2ccccc2[n+]1CCC(C)S(=O)(=O)[O-] (stereo not given) | -10% | 63% | -17% | -6% | 3%[59 µM]
O=C1CNC(=O)/C1=C\N1CCN(C(c2ccccc2)c2ccccc2)CC1 | -31% | 78% | -18% | -5% | 45µM*
Cc1ccc2c(c1)c1c3n2CCN=C3CCC1 | / | 11% | -24% | 3% | 18µM*
C/C(=N\NC(=S)Nc1ccc(F)cc1)c1ccc2c(c1)OCCO2 | 35µM* | ? | 32µM* | 23% | ?
CCC(CO)Oc1cc(NCc2ccc(OC)cc2)c2ncn(C(C)C)c2c1 (stereo not given) | ? | -7% | -36% | 24% | -4%[0.501 µM]
COc1cccc(N2CCN(C(=O)/C=C/c3ccco3)CC2)c1 | 50µM* | -9% | -13% | 6% | 28µM*
COc1ccc(OCC(=O)Nc2cc3c(cc2C(=O)O)OCCCO3)cc1 | 3% | 19% | -20% | 11% | 14µM*
C=CCc1cc(Cl)ccc1OCCCNC(C)C | 56µM* | ? | 32µM* | -7% | 8.9µM*
O=C(CSc1ccccc1F)NC(=O)c1ccc(Cl)cc1 | / | 27% | 3% | 0% | /
SMILES | BAZ2B block | HP1b binding inh | JMJD2A Tudor | GLS inhibitor | G9a block
CN1CCN(c2ccc(S(=O)(=O)N3CCCCC3)cc2NC(=O)/C=C/c2ccc(Cl)c([N+](=O)[O-])c2)CC1 | ? | ? | 45µM* | 10% | 35µM*
O=C(c1cc([N+](=O)[O-])ccc1N1CCCCC1)N1CCc2ccccc21 | ? | -1% | ? | -4% | -8%[59 µM]
Cc1ccc(S(=O)(=O)Nc2cc(=O)[nH]c(SCC(=O)Nc3ccccc3Cl)n2)cc1 | 56µM* | 44% | -2% | -4% | 56µM*
CC[n+]1ccc2cc(OC)c(OC)cc2c1Cc1ccc(OC)c(OC)c1 | 79µM* | 40µM* | 25µM* | -27% | 22µM*
O=[N+]([O-])c1ccc(N2CCN(Cc3ccc4c(c3)OCO4)CC2)nc1 | ? | 1% | ? | -17% | /
COc1cccc2sc(NN)nc12 | / | ? | ? | 14µM* | 32µM*
CCOC(=O)CC1Sc2ccccc2NC1=O (stereo not given) | -5% | 36% | 0% | -5% | 10µM*
COC(=O)c1ccc(CSc2ccc3nnc(-c4cccc(F)c4)n3n2)o1 | -2% | ? | 89µM* | -19% | 18µM*
COc1ccc(N2CCCC2)c(NC(=O)COc2ccccc2Cl)c1 | ? | -7% | -13% | -20% | 35µM*
O=S(=O)(c1ccc(Cl)cc1)N(CCCN1CCOCC1)Cc1cccs1 | 50µM* | 15% | 8.9µM* | -5% | 28µM*
Cc1ccc(Cl)cc1N1CCN(c2ncnc3c2nc2n3CCCC2)CC1 | -24% | 19% | -28% | -6% | -27%[59 µM]
O=C(CNCC1CCCO1)Nc1ccc(N2CCCCCC2)cc1 (stereo not given) | 35µM* | 14µM* | 3.2µM* | 33% | ?
Cc1occc1-c1n[nH]c(=S)n1C | -13% | ? | -7%[11.4 µM] | -11% | 35µM*
O=C(O)CCC(=O)c1ccc2c(c1)OCCO2 | 8% | 62% | -10% | -6% | 16%
CC(=O)c1cc2c(cc1NC(=O)CN1CCCCC1C)OCO2 (stereo not given) | 79µM* | ? | 20µM* | 15% | 13µM*
CCOC(=O)c1cc(-c2ccccc2)n(-c2cccc(C(=O)N(CC)c3ccccc3)c2)c1C | 10µM* | -10% | ? | -8% | ?
COc1ccc(-c2cc(=O)c3cc(C)ccc3[nH]2)cc1 | -3% | 42% | -14% | -2% | ?
COc1ccc(Nc2ncccc2C(=O)Nc2ccccc2)cc1 | 50µM* | ? | ? | ? | ?
COc1ccc(CN2CCN(S(=O)(=O)c3ccccc3)CC2)c(OC)c1OC | / | ? | 22µM* | 4% | /
Cc1ccc(C)c2c1c1ccccc1n2C | -4% | 33% | 7% | 6% | /
